Compounds with a hit are over-represented: about 7.4% of the library has one in this group of screens.
FXIa inh mix = factor XIa (human) inhibition, mixture screen; P03951; purified FXIa, fluorogenic substrate, pooled mixtures; inhibition, % at 5 µM; 62,000 compounds, 0.19% hits; AID 680;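 also: each value is inhibition by a whole ten-compound pool holding the compound; 0% = enzyme with no mixture and 100% = wells lacking enzyme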
M1 ag = agonists of M1 muscarinic receptor. B-score at 10 µM. CHO-M1 cells, Fluo-4 calcium fluorescence, agonist mode; hits give high values. 64,000 compounds, 3% hits. AID 626;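 active = fluorescence rise, raw or as B-score row- and column-corrected plate score, outside the 99.7% band of its plate's samples, either direction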
M1 antagonist = antagonists of rat M1 muscarinic receptor; P08482; CHO-M1 cells, Fluo-4 calcium, ACh EC80 antagonist mode; hits give low values; B-score at 10 µM; 64,000 compounds, 3.4% hits; AID 628;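 active = calcium fluorescence response, raw or row-and-column corrected B-score, differing from the plate sample mean either way at a set confidence level, mostly lower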
hDAT+cocaine = human DAT dopamine uptake with cocaine, either direction | Q01959 | LLC-PK1 hDAT cells, [14C]-dopamine uptake with cocaine IC80; actives deviate in either direction | B-score at 10 µM | 110,000 compounds, 1.3% hits | AID 449768;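 active = Z score or B-score, a plate-position-corrected score, falls beyond the plate's 99.7% confidence bounds, in either direction; inactive = both scores lie inside the 99.7% bounds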;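 also: scored against the spread of the other compound wells on the same plate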
Target sequence (Q01959 whole entry, looked up): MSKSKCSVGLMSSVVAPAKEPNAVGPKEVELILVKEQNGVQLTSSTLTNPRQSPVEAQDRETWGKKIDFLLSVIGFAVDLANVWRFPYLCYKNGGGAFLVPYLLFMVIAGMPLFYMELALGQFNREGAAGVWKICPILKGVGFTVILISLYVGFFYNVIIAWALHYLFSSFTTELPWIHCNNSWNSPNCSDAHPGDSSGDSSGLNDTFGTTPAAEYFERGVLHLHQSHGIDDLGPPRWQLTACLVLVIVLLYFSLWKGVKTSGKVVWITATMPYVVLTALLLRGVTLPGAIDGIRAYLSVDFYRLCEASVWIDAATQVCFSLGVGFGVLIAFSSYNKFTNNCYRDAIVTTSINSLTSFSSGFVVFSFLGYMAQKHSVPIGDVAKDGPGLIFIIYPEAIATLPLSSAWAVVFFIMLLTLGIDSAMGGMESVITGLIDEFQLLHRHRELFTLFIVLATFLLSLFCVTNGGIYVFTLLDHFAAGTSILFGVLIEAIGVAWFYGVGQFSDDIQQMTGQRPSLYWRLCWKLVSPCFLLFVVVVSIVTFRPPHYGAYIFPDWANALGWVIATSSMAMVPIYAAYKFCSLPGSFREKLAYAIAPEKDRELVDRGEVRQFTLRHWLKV
D1 mod = D1 dopamine receptor (human) allosteric modulation | P21728 | HEK293 D1, CRE-luciferase, dopamine EC30 potentiation; actives deviate in either direction | B-score at 10 µM | 58,000 compounds, 5.9% hits | AID 641;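 active = luminescence count or its row- and column-corrected plate score outside the 99.7% band of the plate's sample wells, on either side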
FXIIa inh mix = factor XIIa (human) inhibition, mixture screen. inhibition, % at 5 µM. purified FXIIa, fluorogenic substrate, pooled mixtures. P00748. 62,000 compounds, 0.2% hits. AID 684;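 also: 0% = enzyme without compound and 100% = no enzyme blank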
D1 PAM confirm = confirmation of human D1 dopamine receptor allosteric modulators; luminescence at 10 µM; HEK293 D1 CRE-luciferase, dopamine EC30 potentiation; hits give high values; 2,200 compounds, 88% hits; shares compounds with D1 mod; AID 642;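 active = luminescence in either of two replicates above the same-plate mean plus 3 SD of the low-dose dopamine control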
D1 no dopamine = D1 (human) signaling in absence of dopamine; 1,900 compounds, 0.8% hits; AID 646; shares compounds with D1 mod; luminescence at 10 µM; HEK293 D1 CRE-luciferase, luminescence, no dopamine; hits give high values; in the data active = luminescence above about 3900
Isoprot counter = isoproterenol response counter-screen activity for D1 modulators. shares compounds with D1 mod. HEK293 D1 CRE-luciferase, isoproterenol EC30 counter-screen. calls only at 10 µM. 2,200 compounds, 63% hits. AID 647;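 active = luminescence in either replicate above plate mean of wells with a partly effective reference agonist dose plus 3 SD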;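 also: isoproterenol raises cAMP through native beta-adrenoceptor Gs so signal bypasses D1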
Starred values were filed as active, the others as inactive; i = inactive; . = not tested or not shown; + = active, no number. Rule as the data show it, unless noted: active = inhibition above about 20% (passing the limit was not always enough); inactive = the rest.

SMILES	FXIa inh mix	M1 ag	M1 antagonist	hDAT+cocaine	D1 mod	FXIIa inh mix	D1 PAM confirm	D1 no dopamine	Isoprot counter
O=C(CCn1c(=O)oc2ccccc21)N1CCCCCC1	5.4	0.198	-0.281	-0.0205	-0.313	1.3	.	.	.
COCCNc1oc(-c2ccc(C)cc2)nc1C#N	4.4	-0.29	0.281	.	5.06*	5.3	5796*	1872	i
O=C1CN(S(=O)(=O)c2ccc(F)cc2)CC(=O)N1CCc1ccccc1	6.0	0.0576	-0.567	-0.0141	0.321	6.7	.	.	.
Cn1c(=O)c2c(-c3ccccc3)n(-c3ccccc3O)cc2n(C)c1=O	-1.3	-1.28	0.183	0.492	2.37	-0.4	.	.	.
O=C(CN1CCC(n2nnc3cc(F)ccc32)CC1)NC1CC1	7.4	-0.991	0.164	.	0.225	6.6	.	.	.
O=C(CCn1cnc2ccccc2c1=O)Nc1ccc(S(=O)(=O)N2CCCCC2)cc1	3.0	0.11	-0.225	0.546	-0.144	33.0	.	.	.
CNc1nc(NC)nc(-n2c(C(F)(F)F)nc3ccccc32)n1	3.9	1.27	0.104	-0.658	8.02*	-18.5	18112*	1496	+
O=C1CCCCC1Sc1nnc(Cc2cccs2)n1CCc1ccccc1 (configuration not stated)	5.7	-1.76	-0.61	1.44	0.414	-4.6	.	.	.
CN(C)CCNC(=O)c1ccc(-c2nn(C)c(=O)c3ccccc23)cc1	.	.	.	-0.884	.	.	.	.	.
CCOC(=O)c1nnn(CC(=O)Nc2cc(Cl)ccc2C)c1C(=O)OCC	-30.0	-0.444	0.199	-0.256	-0.537	-6.9	.	.	.
COc1ccc(C2c3c(-c4cc(Cl)c(C)cc4O)n[nH]c3C(=O)N2Cc2cccnc2)cc1OC (configuration not stated)	3.5	-1.67	-0.23	2.96*	4.27*	-12.0	9304*	.	+
O=C(Nc1ccon1)c1cc2c(s1)CCCCCC2	2.7	-0.461	0.328	0.4	-0.834	9.8	.	.	.
C=CCC(C#Cc1ccccc1)[N+](C)(C)CC=C (configuration not stated)	.	.	.	-0.998	.	.	.	.	.
COCCNc1oc(-c2ccc(Cl)cc2)nc1C#N	.	-0.198	-0.343	0.527	0.622	.	.	.	.
COc1nccc(Nc2ccccc2)c1C#N	-5.4	-0.239	0.445	-0.881	6.62*	8.4	14732*	.	+
CCc1nnc(NC(=O)CSc2ncc(-c3ccccc3)n2CC)s1	-1.8	0.566	-0.0566	-0.00257	3.51*	2.0	8216*	1656	i
CCCC(=O)Nc1ccc(C(=O)Nc2nnc(COC)s2)cc1	2.5	0.142	-1.1	0.0616	0.141	0.9	.	.	.
COc1ccc(CCNC(=O)c2cnc3scc(C)n3c2=O)cc1OC	12.1	-1.73	-0.773	0.731	39.9*	5.6	17580*	1900	+
COc1ccc(C(=O)Nc2nc(C)c(C)s2)cc1OC	.	.	.	0.894	.	.	.	.	.
O=[n+]1c2c(n([O-])c3cc(F)ccc31)CCCC2	-4.0	-0.337	-0.239	0.1	0.0512	-18.4	.	.	.
N#CC1=C(N)OC2=C(C(=O)CCC2)C1CCc1ccccc1 (configuration not stated)	3.1	-0.0489	-0.39	0.587	6.39*	-18.4	7756*	.	i
COCCNC(=O)CSc1nc(-c2ccc(OC)c(OC)c2)cc(C(F)(F)F)n1	5.5	-0.882	0.197	0.799	9.35*	5.9	12172*	1680	+
CCOc1ccc2nc(NC(=O)CN3CCN(c4ccccn4)CC3)sc2c1	3.5	-0.75	0.764	0.545	.	-9.9	.	.	.
CCOc1ccc(NC(=O)CCN2CCN(S(=O)(=O)c3cc(Cl)ccc3OC)CC2)cc1	2.6	0.169	-1.12	1.6	0.821	0.7	.	.	.
COc1cc(CN2CCN(c3ccccc3F)CC2)cc(OC)c1O	15.2	0.862	-0.188	1.37	-3.07	1.9	.	.	.
SMILES	FXIa inh mix	M1 ag	M1 antagonist	hDAT+cocaine	D1 mod	FXIIa inh mix	D1 PAM confirm	D1 no dopamine	Isoprot counter
N#CC1=C(N)N(c2ccccc2)C2=C(C(=O)CCC2)C1c1cccs1 (configuration not stated)	1.5	-0.594	-0.159	-0.00879	3.18*	2.7	7976*	1556	i
COCc1cc(C)nc(NC2CCCCC2)c1C#N	6.9	2.3	-1.03	0.121	3.53*	7.8	5216	1592	i
C/C(Cl)=C/Cn1c(N2CCCC2)nc2c1c(=O)n(C)c(=O)n2C	4.1	-0.313	-0.0175	0.107	8.45*	-34.2	7912*	.	i
O=C(c1ccccc1Cl)N1CCC(c2nc3c(nnn3Cc3ccco3)c(=O)[nH]2)CC1	2.5	-0.888	0.0436	2.29	6.06*	0.8	11824*	1716	+
N#Cc1nc(-c2ccccc2Cl)oc1NCc1ccco1	-3.3	0.00849	0.875	1.52	4.74*	1.3	12632*	1648	+
Clc1cccc(-c2cc3nc4c(c(N5CCN(c6cnccn6)CC5)n3n2)CCCC4)c1	.	.	.	0.489	.	.	.	.	.
CC(=O)NC1CC2CCCC(C1)N2C(=O)Nc1ccccc1 (configuration not stated)	.	.	.	0.164	.	.	.	.	.
Cc1nn(-c2ccccn2)c(C)c1Oc1ccccc1O	8.0	-0.00284	-0.783	0.317	3.81*	5.0	4864	1224	i
COc1cc(-c2nnc3sc(C4CCCCC4)nn23)cc(OC)c1OC	.	4.72	-0.886	1.3	7.42*	.	15992*	1688	+
CSc1cc(-c2ccc(Cl)cc2)n(Cc2ccccc2)c(=O)c1C#N	.	.	.	-0.6	.	.	.	.	.
c1ccc2[nH]c(N3CCOCC3)nc2c1	5.8	-0.467	0.297	-0.447	0.246	0.1	.	.	.
COc1cccc(-c2nn(C)c3sc(C(=O)NCc4ccco4)cc23)c1	1.0	0.0345	-1.13	0.0716	0.701	-16.5	.	.	.
CCCCN(CC)C(=O)c1ccc(Cl)c(Cl)c1	2.4	1.56	-0.83	-0.783	3.77*	1.9	7124*	1704	i
COc1ccc(-c2cnn(-c3ccccc3)c2N)cc1OC	9.3	0.205	-0.0459	-0.0131	0.035	3.0	.	.	.
N#CC1=C(N)N(c2ccccc2)C(c2ccco2)C1(C#N)C#N (configuration not stated)	-2.6	-0.739	0.011	-0.107	7.69*	5.1	5392	1576	i
C=CCOC(=O)C(C#N)c1nc2ccccc2nc1N1CCCC1 (configuration not stated)	-1.4	3.36	-0.202	-0.526	3.1*	14.5	15796*	1724	+
Cc1cc(-c2ccccc2)c(C#N)c(SCC(N)=O)n1	6.3	0.0108	0.96	0.0411	4.98*	-1.3	8124*	1568	i
Cc1ccc(Cn2c(CCNc3nc(-c4ccc(Cl)c([N+](=O)[O-])c4)cs3)nc3cc(Cl)c(Cl)cc32)cc1	.	.	.	-0.0196	.	.	.	.	.
COc1cccc(NC2=NCC(=O)N2Cc2cccs2)c1	6.1	0.69	0.0412	-0.319	4.16*	-0.1	8816*	1624	i
COc1ccc(OC)c(NC(=O)CN(c2ccc(OC)c(Cl)c2)S(C)(=O)=O)c1	6.2	-0.621	-0.0765	0.594	4.01*	3.2	16872*	1728	+
Cn1c(C(=O)NCC2CCCO2)cc2c(=O)n(C)c3ccccc3c21 (configuration not stated)	1.4	-1.49	0.668	-0.327	0.787	11.2	.	.	.

Screening data from PubChem.
